Results published in PubChem BioAssay AID1491 (National Center for Advancing Translational Sciences (NCATS), 2009).
Records with an inconclusive call do not appear. Active and inactive are the calls of the source. Calls follow the shape of the dose curve; as a rule, active = well fitted inhibition curve with a large enough effect in the main read-out, with a control signal flat; inconclusive = small, poorly fitted or top-dose-only effect, or a change in a side signal; inactive = flat fitted curve, though single readings scatter.
Potency is read from the fitted curve at half-maximal effect.

The molecules below were run against Neuropeptide S receptor (Homo sapiens) (UniProt Q6W5P4) (assay: Confirmation Concentration-Response Assay for Antagonists of the Neuropeptide S Receptor: cAMP Signal Transduction). Conditions: CHO-NPSR cells, cAMP TR-FRET, antagonist mode; series mostly up to 22.3 µM.
Chain of Neuropeptide S receptor (Homo sapiens) (Q6W5P4 whole entry, looked up): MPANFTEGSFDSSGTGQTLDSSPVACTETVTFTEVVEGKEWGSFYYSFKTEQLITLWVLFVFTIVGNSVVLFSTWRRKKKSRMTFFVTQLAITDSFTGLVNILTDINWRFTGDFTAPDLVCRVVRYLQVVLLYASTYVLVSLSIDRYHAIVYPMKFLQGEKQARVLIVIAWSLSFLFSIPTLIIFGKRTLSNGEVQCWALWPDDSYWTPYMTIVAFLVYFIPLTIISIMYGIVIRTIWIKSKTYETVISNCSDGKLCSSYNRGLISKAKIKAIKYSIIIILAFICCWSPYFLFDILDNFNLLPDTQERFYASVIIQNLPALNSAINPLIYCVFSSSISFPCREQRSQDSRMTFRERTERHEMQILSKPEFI
Description: NIH Chemical Genomics Center [NCGC] NIH Molecular Libraries Probe Production centers Network [MLPCN] MLPCN Grant: X01-DA026210-01 Assay Submitter (PI): Heilig, Markus Alexander NCGC Assay Overview: Neuropeptide S receptor (NPSR), previously known as GPR154, is a recently de-orphanized G protein coupled receptor. Its endogenous ligand is the 20 amino acids peptide Neuropeptide S (NPS). […] NPS and its receptor are found in various tissues. Specifically they are highly expressed in brain areas that have been implicated in modulation of arousal, stress and anxiety. Central administration of NPS in mice produces an unusual profile of activity by inducing wakefulness and arousal, while at the same time suppressing anxiety. Therefore, NPSR may represent a novel drug target for the treatment of sleep and anxiety disorders. To identify NPSR antagonists, we developed a cell-based cAMP assay. NPS can stimulate the production of cAMP in Chinese hamster ovary cells stably expressing NPS receptor. This change in intracellular cAMP level can be detected by a homogeneous LANCE cAMP assay based on the TR-FRET (time resolved fluorescence resonance energy transfer) between a europium-labeled cAMP tracer complex and a cAMP-specific antibody labeled with Alexa Fluor 647. The europium-labeled cAMP tracer complex is formed by the tight interaction between Biotin-cAMP (b-cAMP) and streptavidin labeled with Europium-W8044 chelate (Eu-SA). Light pulse at 320 nm excites the europium of the cAMP tracer and the energy emitted is transferred to the Alexa molecule bound to the cAMP antibody, generating a TR-FRET signal at 665 nm. Residual energy from the europium will produce a light at 620 nm. The native unlabeled cAMP from cell lysates competes with the europium-cAMP tracer for antibody binding and reversely reduces the emission signal of Alexa by interrupting FRET between the two labeled molecules. Both emission signals from the FRET donor (620 nm) and the acceptor (665 nm) can be detected by a plate reader in the TRF mode. Expression of result in fluorescence ratio (665 nm/620 nm) helps to normalize differences due to cell density and reagent dispensing. This assay was successfully optimized to a 1536-well plate format. Select compounds from the primary screen (AID 1461) were chosen for confirmation based on potency, efficacy, SAR, and activity across other assays in PubChem and at NCGC. Other compounds are analogs of active compounds from the primary sceen.
NCGC Assay Protocol Summary: A Chinese hamster ovary (CHO) cell line stably expressing the NPS receptor (CHO-NPSR) was obtained from Dr. Heilig lab at NIAAA and maintained in F-12 Kaighn's media (Invitrogen, Carlsbad, CA, 21127) supplemented with 10 % FBS, 100 units/ml penicillin, 100 ug/ml streptomycin and 250 ug/ml geneticin at 37C, 5% CO2 in a humidified atmosphere. Before the assay, aliquots of cells were frozen and stored at -135C. The assay was performed in 1536-well format. Data are reported for both the ratio of the two emission wavelengths, and also for the component 'donor' channel, Em2=620. […] IC50 values were determined from concentration-response data modeled with the standard Hill equation. NPS 1536-well assay protocol: (1) Fresh or frozen CHO-NPSR cells were suspended in F-12 Kaighn's media supplemented with 10 % FBS, 100 units/ml penicillin and 100 ug/ml streptomycin. Cells were plated at 4 ul/well (1200 cells) to white, tissue culture treated 1536-well plates, and then cultured at 37C, 5 % CO2 for 16 to 30 hours. (2) Add 23 nl/well of compound in DMSO solution. The final titration for each compound was between 0.6 nM and 46 uM. (3) Add 1 ul of stimulation reagent (1X HBSS buffer, 5 mM HEPES, 0.1% BSA, 500 uM RO-201724 (Sigma-Aldrich, B8279), 1.5% Alexa 647-labeled anti-cAMP antibody (from Perkin Elmer), 100 nM NPS) (4) Incubation at 37C, 5 % CO2 for 60 min. (5) Add 1 ul/well detection reagent. […]
With `CN(C)C(=S)SSC(=S)N(C)C` the Potency was “inactive”.
`Cn1ncnc2c(=O)n(C)c(=O)nc1-2` was tested, and the Potency was “inactive”.
`Cc1cccc(N2C(=O)NC(=O)/C(=C\c3cnn(-c4ccccc4)c3)C2=O)c1` was tested, and the Potency was 10 µM (active).
For `CCOC(=O)c1c(-n2c(C)cc(C=C3C(=O)NC(=S)NC3=O)c2C)sc2c1CCCC2`, the Potency was 10 µM (active).
In the case of `C=C(C=O)CC1CC(O)[C@]2(C)OC3CC4OC5C[C@]6(C)O[C@]7(C)CCC8OC9C[C@]%10(C)OC%11C(C)=CC(=O)OC%11CC%10OC9C[C@@H](C)C8OC7CC6O[C@]5(C)CC5OC5C4OC3CC2O1` (stereo partly specified), the Potency is reported as “inactive”.
With `Cc1cc(C=C2C(=O)NC(=S)NC2=O)c(C)n1-c1ccc2c(c1)OCO2` the Potency was 12.6 µM (active).
`C=C1C(=O)O[C@@H]2C[C@@H](C)[C@@H]3C=CC(=O)[C@@]3(C)[C@@H](OC(=O)CC(=O)O[C@H]3[C@@H]4C(=C)C(=O)O[C@@H]4C[C@@H](C)[C@@H]4C=CC(=O)[C@]43C)[C@H]12` was tested, and the Potency was 1 µM (active).
In the case of `Cc1c(P(=S)(c2ccccc2)c2ccccc2)[n+]2ccccc2n1C`, the Potency is reported as 1.12 µM (active).
With `C[C@H]1CCCC(=O)CCCCCc2cc(O)cc(O)c2C(=O)O1` the Potency was “inactive”.
With `CC(=O)Nc1cc([As](=O)(O)O)ccc1O` the Potency was “inactive”.
For `C=CCN1C(=O)/C(=C/c2cccs2)C(=O)NC1=S`, the Potency was 11.2 µM (active).
